In article PMC11062922 (Nature Chemical Biology, 2023) one finds potency estimated from few doses data, which are given here for 19 molecules.

SMILES strings stand for the structures. Where two headings read alike, the source gives them in different places.

Parameters in all cases: species or system human, MV4-11 + K-562 + COLO205 + SK-N-BE2 + OVCAR-8
In one test the test system is BMPR1B. The note with it: read-out: apparent Kd, n = 1.
Another test relates to EPHA5. The settings on record: read-out: apparent Kd, n = 1.
A further test has as its system FLT4. The settings on record: read-out: apparent Kd, n = 1.
For the next test, the system named is TGFBR1. The settings on record: read-out: apparent Kd, n = 1.
In a further test the test system is JAK2. The note with it: read-out: apparent Kd, compound concentrations: 100 nM and 1000 nM (sheet 'Samples'), n = 1.
A further test concerns DDR2. The settings on record: read-out: apparent Kd, n = 1.
The test system of the next test is EPHB6. The settings on record: read-out: apparent Kd, n = 1.
The test system of a further test is PRKD2. The settings on record: read-out: apparent Kd, compound concentrations: 100 nM and 1000 nM (sheet 'Samples'), n = 1.
The subject of another test is AKT1. The settings on record: read-out: apparent Kd, n = 1.
The next test deals with RIOK2. The settings on record: read-out: apparent Kd, n = 1.
The test system of a further test is AURKB. The settings on record: read-out: apparent Kd, n = 1.
The test system of the next test is CDKL5. The settings on record: read-out: apparent Kd, compound concentrations: 100 nM and 1000 nM (sheet 'Samples'), n = 1.
Another test concerns PLK4. The note with it: read-out: apparent Kd, compound concentrations: 100 nM and 1000 nM (sheet 'Samples'), n = 1.
Another test relates to ACAD8. The note with it: read-out: apparent Kd; compound concentrations: 100 nM and 1000 nM (sheet 'Samples'), CATDS: 1.7028042656885199E-2; n = 1.
The subject of another test is CDK16. The settings on record: read-out: apparent Kd; compound concentrations: 100 nM and 1000 nM (sheet 'Samples'), CATDS: 1.6285845495215501E-2; n = 1.
Another test has as its system MAP2K5. The settings on record: read-out: apparent Kd; compound concentrations: 100 nM and 1000 nM (sheet 'Samples'), CATDS: 5.3465139975610303E-2; n = 1.
The test system of a further test is MAPK9. The note with it: read-out: apparent Kd; compound concentrations:100 nM and 1000 nM (sheet 'Samples'); n = 1.
Where [1] appears, read: compound concentrations:100 nM and 1000 nM (sheet 'Samples').

As for `Cl.Oc1cccc(Nc2ccnc3cc(-c4ccncc4)ccc23)c1` [GW494601A], the potency estimated from few doses in the test on BMPR1B (compound concentrations: 100 nM and 1000 nM (sheet 'Samples'), CATDS: 3.10657492682959E-2) was 0.211 µM; in the test with EPHA5 (compound concentrations: 100 nM and 1000 nM (sheet 'Samples'), CATDS: 3.7293479964616502E-2), 0.113 µM; in the test with FLT4 (compound concentrations: 100 nM and 1000 nM (sheet 'Samples'), CATDS: 2.2541605457452998E-2), 0.773 µM; with TGFBR1 (compound concentrations: 100 nM and 1000 nM (sheet 'Samples'), CATDS: 2.26052406331183E-2), 0.762 µM.

As for `COc1ccccc1CNC1=NC(=O)/C(=C/c2ccc3ncccc3c2)S1` [RO4503315-000], in the test on JAK2 (CATDS: 8.0204348967342395E-2), the potency estimated from few doses is 0.755 µM.

For the molecule `CCN(CC)CCOc1ccc(Nc2ncc3cc(-c4c(Cl)cccc4Cl)c(=O)n(C)c3n2)cc1` [SB-601273], the potency estimated from few doses was 0.239 µM with BMPR1B (setting [1]); 0.319 µM in the test on DDR2 (setting [1]); 0.135 µM with EPHA5 (setting [1]); 0.175 µM in the test with EPHB6 (setting [1]); 0.27 µM in the test with TGFBR1 (setting [1]).

As to `NC(=O)c1cccc(Nc2nccc(Nc3cccc4[nH]ncc34)n2)c1` [GW782612X], the potency estimated from few doses in the test on DDR2 (compound concentrations: 100 nM and 1000 nM (sheet 'Samples'), CATDS: 3.15347900030735E-2) was 2.58 µM; in the test with TGFBR1 (compound concentrations: 100 nM and 1000 nM (sheet 'Samples'), CATDS: 5.60805138513292E-2), 0.406 µM.

Turning to `Cc1cccc(Nc2nc(NCCN)ncc2C(N)=O)c1` [GSK1292139B], the potency estimated from few doses in the test with PRKD2 (CATDS: 7.4938194739321201E-2) is 1.25 µM.

Regarding `Cc1ccc(O)cc1Nc1ccnc2cc(-c3ccc(CN4CCCCC4)o3)ccc12` [GW557777X], the potency estimated from few doses in the test on BMPR1B (compound concentrations: 100 nM and 1000 nM (sheet 'Samples'), CATDS: 2.1920480328631101E-2) was 0.0732 µM; in the test with DDR2 (compound concentrations: 100 nM and 1000 nM (sheet 'Samples'), CATDS: 1.39203861332134E-2), 0.8 µM; in the test with EPHA5 (compound concentrations: 100 nM and 1000 nM (sheet 'Samples'), CATDS: 3.4723791615605203E-2), 0.0156 µM; with FLT4 (compound concentrations: 100 nM and 1000 nM (sheet 'Samples'), CATDS: 1.3507307153085599E-2), 1.02 µM; in the test with PRKD2 (CATDS: 2.1213632342937001E-2), 0.0835 µM; in the test on TGFBR1 (compound concentrations: 100 nM and 1000 nM (sheet 'Samples'), CATDS: 1.55635860325104E-2), 0.377 µM.

Turning to `CS(=O)(=O)CCNCc1ccc(-c2ccc3ncnc(Nc4ccc(OCc5cccc(F)c5)c(C(F)(F)F)c4)c3c2)o1` [GW576484X], the potency estimated from few doses was 2.1 µM in the test with AKT1 (compound concentrations: 100 nM and 1000 nM (sheet 'Samples'), CATDS: 4.8644382119909499E-2); 1.29 µM with EPHA5 (compound concentrations: 100 nM and 1000 nM (sheet 'Samples'), CATDS: 6.1198720687785702E-2); 1.41 µM in the test with RIOK2 (compound concentrations: 100 nM and 1000 nM (sheet 'Samples'), CATDS: 5.8358702635658101E-2).

Regarding `NC1=NC(=O)/C(=C/c2ccc3ncccc3c2)S1` [RO4569139-000], in the test on JAK2 (CATDS: 8.9240627559774202E-2), the potency estimated from few doses is 0.708 µM.

For the molecule `COc1cc(Nc2ccnc3cc(-c4ccncc4)ccc23)cc(OC)c1OC.Cl` [GW494610A], the potency estimated from few doses with AURKB (compound concentrations: 100 nM and 1000 nM (sheet 'Samples'), CATDS: 5.7571781244095399E-2) was 0.0903 µM; in the test on BMPR1B (compound concentrations: 100 nM and 1000 nM (sheet 'Samples'), CATDS: 3.91672481095015E-2) it was 0.233 µM; in the test on EPHB6 (compound concentrations: 100 nM and 1000 nM (sheet 'Samples'), CATDS: 2.9510558776715799E-2), 0.536 µM; with TGFBR1 (compound concentrations: 100 nM and 1000 nM (sheet 'Samples'), CATDS: 2.6595956704932502E-2) it was 0.765 µM.

On to `O=C1N=C(NCc2cccs2)SC1Cc1ccc2ncccc2c1` (stereo not shown) [RO4629078-000], for which the potency estimated from few doses in the test on AURKB (compound concentrations: 100 nM and 1000 nM (sheet 'Samples'), CATDS: 8.1625100314479202E-3) was 1.2 µM; with CDKL5 (CATDS: 6.9445234986253998E-3), 2.32 µM; in the test with EPHA5 (compound concentrations: 100 nM and 1000 nM (sheet 'Samples'), CATDS: 1.5844356878219199E-2), 0.259 µM; in the test on FLT4 (compound concentrations: 100 nM and 1000 nM (sheet 'Samples'), CATDS: 1.2746443799933199E-2) it was 0.389 µM; in the test with PLK4 (CATDS: 1.60355035004788E-2), 0.254 µM; with PRKD2 (CATDS: 7.0804860166384202E-3), 2.11 µM.

In the case of `O=C1N=C(NCCc2cccc(Cl)c2)S/C1=C\c1ccc2ncccc2c1` [RO4509201-000], the potency estimated from few doses in the test with JAK2 (CATDS: 7.2632093710390006E-2) was 0.736 µM.

Turning to `Cl.Cl.Cl.c1ccc(Oc2ccc(Nc3ccnc4cc(-c5ccc(CN6CCNCC6)o5)ccc34)cc2)nc1.c1ccc(Oc2ccc(Nc3ccnc4cc(-c5ccc(CN6CCNCC6)o5)ccc34)cc2)nc1` [GW567142A], the potency estimated from few doses with ACAD8 was 2.04 µM; in the test on AKT1 (compound concentrations: 100 nM and 1000 nM (sheet 'Samples'), CATDS: 1.79490160981602E-2), 1.66 µM; with AURKB (compound concentrations: 100 nM and 1000 nM (sheet 'Samples'), CATDS: 2.12373497583834E-2), 0.952 µM; in the test on CDK16, 2.45 µM; with MAP2K5, 0.111 µM; in the test with RIOK2 (compound concentrations: 100 nM and 1000 nM (sheet 'Samples'), CATDS: 1.8917557706548099E-2), 1.38 µM.

As to `Cc1cccc(-c2cc(-c3c[nH]nc3-c3ccccn3)ccn2)c1` [GW679395X], the potency estimated from few doses with AKT1 (setting [1]) was 1.77 µM; in the test on RIOK2 (setting [1]), 1.63 µM; with TGFBR1 (setting [1]), 2.19 µM.

Regarding `O=C1N=C(NCC(CO)c2ccccc2)S/C1=C\c1ccc2ncccc2c1` (stereo not shown) [RO4582641-000], the potency estimated from few doses in the test on CDKL5 (CATDS: 6.3730815830875698E-2) was 1.51 µM.

Consider `CCn1cc(-c2ccnc3[nH]c(-c4cccc(CN(C)C)c4)cc23)c(-c2ccc(NC(=O)N(C)C)cc2)n1` [GSK1070916], for which the potency estimated from few doses in the test with AURKB (setting [1]) was 0.594 µM; with DDR2 (setting [1]), 1.83 µM.

On to `CS(=O)(=O)Cc1ccc(Nc2nccc(-c3c(-c4cccc(NC(=O)C5CCCCC5)c4)nn4ncccc34)n2)cc1` [GSK350559A], for which the potency estimated from few doses in the test with FLT4 (setting [1]) is 0.995 µM; in the test on MAPK9 it was 0.932 µM.

As to `Cc1ccc(O)cc1Nc1ccnc2cc(-c3ccccn3)ccc12.Cl` [GW440139A], the potency estimated from few doses is 0.941 µM with BMPR1B (compound concentrations: 100 nM and 1000 nM (sheet 'Samples'), CATDS: 2.7107507605443299E-2); 0.0972 µM with EPHA5 (compound concentrations: 100 nM and 1000 nM (sheet 'Samples'), CATDS: 4.7155213926178503E-2); 0.115 µM in the test with TGFBR1 (compound concentrations: 100 nM and 1000 nM (sheet 'Samples'), CATDS: 4.4422303259643102E-2).

For the molecule `CNC1=NC(=O)/C(=C/c2ccc3ncccc3c2)S1` [RO4595949-000], the results for the potency estimated from few doses in the test on CDKL5 (CATDS: 4.9375621350065603E-2), in the test with JAK2 (CATDS: 6.3201453255696996E-2) and in the test with PRKD2 (CATDS: 5.1323444817528999E-2) were 2.15 µM, 0.79 µM and 1.77 µM, respectively.

As for `CN1C(=O)c2ccccc2N(C)c2nc(Nc3cnn(C4CCNCC4)c3)ncc21` [XMD-17-51], the potency estimated from few doses was 0.00684 µM with AURKB (compound concentrations: 100 nM and 1000 nM (sheet 'Samples'), CATDS: 0.169613052671825); 0.986 µM in the test with BMPR1B (compound concentrations: 100 nM and 1000 nM (sheet 'Samples'), CATDS: 1.5845545997130402E-2); 0.189 µM in the test on DDR2 (compound concentrations: 100 nM and 1000 nM (sheet 'Samples'), CATDS: 2.76833558022507E-2); 0.58 µM in the test with JAK2 (CATDS: 1.8456350462982201E-2); 0.0567 µM in the test with PLK4 (CATDS: 4.7474552673817297E-2); 1.62 µM with PRKD2 (CATDS: 1.4106382440731599E-2). Further, in the test on TGFBR1 (compound concentrations: 100 nM and 1000 nM (sheet 'Samples'), CATDS: 2.2276499347081799E-2), the potency estimated from few doses was 0.333 µM.
